Drawing on PubChem BioAssay (NCI), this text covers growth for 8 compounds.

Common to all, as to assay: NCI-60 one-dose screen, 48 h (100 = growth as untreated, 0 = no growth, -100 = all killed)
What all share (settings): 10 µM unless noted

The subject of experiment [1] is SR leukemia.
Experiment [2] concerns RPMI-8226 leukemia.
Experiment [3] deals with OVCAR-8 ovarian.
Experiment [4] deals with OVCAR-5 ovarian.
Experiment [5] concerns OVCAR-4 ovarian.
Experiment [6] deals with SK-OV-3 ovarian.
For experiment [7], the system named is IGROV1 ovarian.
Experiment [8] concerns OVCAR-3 ovarian.
In experiment [9] the test system is HS 578T breast.
For experiment [10], the system named is NCI/ADR-RES ovarian.
Experiment [11] concerns T-47D breast.
For experiment [12], the system named is BT-549 breast.
The test system of experiment [13] is MDA-MB-435 melanoma.
For experiment [14], the system named is SW-620 colon.
Experiment [15] has as its system MCF7 breast.
For experiment [16], the system named is HCT-116 colon.
For experiment [17], the system named is HCC-2998 colon.
The subject of experiment [18] is KM12 colon.

Compounds without any hit were thinned out: in the full panel of roughly 83,000, 20% have a hit.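 Each cell line was grown in a 96-well plate and treated with one concentration of compound for 48 hours. Values below 10 were considered active.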 Values without a mark were called inactive. Activity calls are given as the source filed them.

On to `CCCCCc1ccc(S(=O)(=O)Nc2cccc(-c3csc(NC(=O)CNCCN(C)C)n3)c2)cc1`, for which the growth in [1] was 22.2%; in [2], 30.3%; in experiment [3], 95.7%; in experiment [4], 110%; in experiment [5], 70%; in [6] it was 109%. For the same compound, the growth is 87.9% in experiment [7]; 87.7% in experiment [8]; 90.9% in experiment [9]; 73.1% in experiment [10]; 68.3% in experiment [11]; 104% in experiment [12]. Also, the growth in [13] is 90.1%; in [14] it was 87.3%; in [15], 41.3%; in [16], 55.4%; in experiment [17] it was 16.2%; in experiment [18] it was 90.2%.
`O=C(CCn1cc[n+](CC(=O)c2ccc(-c3ccccc3)cc2)c1)Nc1cccc2cccnc12`: the growth in [1] was 79.8%; in experiment [2] it was 34%; in experiment [3], 82.4%; in experiment [4], 91.7%; in experiment [5] it was 24.6%; in experiment [6], 74.6%. Moreover, the growth in [7] was 36.4%; in experiment [8], 51.9%; in [9] it was 71.3%; in experiment [10] it was 99.7%; in experiment [11] it was 42.4%; in [12], 57.2%. In addition, the growth was 87.2% in experiment [13]; 85.8% in [14]; 58% in experiment [15]; 84.5% in experiment [16]; 68.4% in experiment [17]; 42.9% in experiment [18].
Turning to `CS(=O)(=O)c1ccc(-c2nn(-c3ccccc3)cc2/C=N/NC(=O)c2nc(N)n[nH]2)cc1`, the growth in experiment [1] was 69.7%; in experiment [2], 83.3%; in experiment [3] it was 101%; in [4], 94.8%; in [5], 103%; in experiment [6], 112%. The growth in experiment [7] is 90.8%; in experiment [8], 97.1%; in experiment [9] it was 111%; in experiment [10], 98.9%; in experiment [11] it was 101%; in experiment [12] it was 103%. For the same compound, the growth in experiment [13] is 91.9%; in experiment [14] it was 88.4%; in [15], 88.3%; in experiment [16] it was 94.8%; in [17], 117%; in experiment [18] it was 94.7%.
Take `O=C(NNc1nc2cc(F)cc(F)c2n2cccc12)c1cnccn1`: the growth in [1] is 8.81% (active); in experiment [2] it was 18.3%; in experiment [3], 12.7%; in experiment [4] it was 33.1%; in experiment [5], 16.2%; in [6], 4.18% (active). The growth in experiment [7] is 15%; in experiment [8], 30.2%; in [9], 64.4%; in [10], 3.06% (active); in [11], 10.3%; in [12], 24.1%. In addition, the growth in experiment [13] is 31.3%; in experiment [14], 21.7%; in experiment [15], 3.97% (active); in experiment [16], 12.3%; in [17] it was 49.9%; in [18] it was 28.7%.
With `O=C(CN1CCN(c2cc(=O)n(-c3ccccc3)c3ccccc23)CC1)Nc1nc(-c2ccccc2)cs1`, the growth is 51.3% in [1]; 46.2% in experiment [2]; 69.8% in experiment [3]; 94.1% in experiment [4]; 23.3% in experiment [5]; 70.7% in experiment [6]. Besides, the growth in experiment [7] was 67.5%; in [8], 72.5%; in [9], 82.9%; in experiment [10], 62.7%; in experiment [11], 16.6%; in experiment [12], 67.1%. In addition, the growth is 73.4% in experiment [13]; 68.6% in experiment [14]; 27.6% in experiment [15]; 53.4% in experiment [16]; 81.8% in experiment [17]; 63% in experiment [18].
Take `C=C=COc1cccc(/C(N)=N/C(N)=N/c2nc3ccccc3s2)c1`: the growth in experiment [1] was 6.37% (active); in [2], 106%; in experiment [3], 62.8%; in experiment [4] it was 83.4%; in experiment [5] it was 89.4%; in [6], 102%. The growth in experiment [7] was 57.7%; in experiment [8], 100%; in experiment [9] it was 59.9%; in [10], 88.5%; in experiment [11], 63.1%; in [12] it was 56%. Besides, the growth in experiment [13] is 77.8%; in experiment [14] it was 94.9%; in experiment [15], 93.1%; in experiment [16] it was 25.1%; in experiment [17], 102%; in experiment [18] it was 71.1%.
Regarding `CN1CCN(c2ccc(/C=N/Nc3nc4ccccc4c(=O)n3-c3ccccc3)cc2)CC1`, the growth is 93.4% in experiment [1]; 101% in [2]; 102% in experiment [3]; 107% in [4]; 97.2% in [5]; 109% in [6]. In addition, the growth was 104% in experiment [7]; 104% in experiment [8]; 92.5% in [9]; 101% in experiment [10]; 92.6% in [11]; 108% in experiment [12]. Also, the growth in [13] was 104%; in [14], 99.6%; in [15] it was 93.3%; in experiment [16] it was 99%; in [17], 103%; in [18], 99.8%.
Regarding `COc1ccc(-c2nc3cccc(O)c3c(=O)n2Cc2ccccc2)cc1COc1ccc(NC(C)=O)cc1`, the growth in experiment [1] was 27.5% [3 µM]; in experiment [2], 44.5% [3 µM]; in [3] it was 49.3% [3 µM]; in experiment [4], 64.2% [3 µM]; in experiment [5] it was 83% [3 µM]; in experiment [6], 67.2% [3 µM]. Besides, the growth is 41.6% [3 µM] in [7]; 66.9% [3 µM] in experiment [8]; 63.8% [3 µM] in experiment [9]; 51.1% [3 µM] in [10]; 76.5% [3 µM] in [11]; 55.4% [3 µM] in experiment [12]. The growth in experiment [13] is 59.7% [3 µM]; in [14], 27.9% [3 µM]; in experiment [15] it was 37.1% [3 µM]; in [16] it was 22.1% [3 µM]; in experiment [17], 67.8% [3 µM]; in [18] it was 39.8% [3 µM].
